# Results from PubChem BioAssay (Tox21).
# Where “and” joins values, the source holds several entries; their conditions need not be identical. Equal entries are not always repeated. Inconclusive results are not listed. Where a call stands in place of a potency, no number is given. Calls of active or inactive are those of the source. Calls follow the shape of the dose curve; as a rule, active = well fitted cell-killing curve with a large enough effect in the repeat runs; inconclusive = weak or mixed curves, or effect the other way; inactive = no such curve, though single readings can be large or run the other way.
# Assay: qHTS assay to identify small molecule agonists of the vitamin D receptor (VDR) signaling pathway - cell viability counter screen (AID 743224); also: nearly all actives have a fitted effect of over 50% in size
# Conditions: VDR-bla HEK293T viability, CellTiter-Glo luminescence, 16 h; series mostly up to 62.6 µM
# Source text: U.S. Tox21 Program National Center for Advancing Translational Sciences [NCATS] NIH Chemical Genomics Center [NCGC] U.S. Environmental Protection Agency [EPA] National Institutes of Environmental Health Sciences [NIEHS] National Toxicology Program [NTP] U.S. Food and Drug Administration [FDA] Tox21 Assay Overview: The vitamin D receptor (VDR), a member of nuclear hormone receptor superfamily, plays a critical role in calcium homeostasis and bone metabolism. It is also involved in cell differentiation and growth, and thrombogenicity. […] The cytotoxicity of the Tox21 compound library against the VDR-bla cell line was tested in parallel by measuring the cell viability using CellTiter-Glo assay (Promega, Madison, WI) in the same wells.
# Tox21 Assay Protocol Summary: VDR-bla cells were dispensed at 2,000 cells/6 uL/well into black wall/clear-bottom 1536-well plates using a Multidrop Combi (Thermo Fisher Scientific, Waltham, MA) dispenser. After the assay plates were incubated at a 37C and 5% CO2 for 4 h, 23 nL of compounds dissolved in DMSO, positive controls or DMSO only was transferred to the assay plate by a Pintool station (Kalypsys, San Diego, CA). The plates were incubated at 37C and 5% CO2 for 16 h. After 1 uL of LiveBLAzerTM B/G FRET substrate was added using a Bioraptr Flying Reagent Dispenser (FRD) workstation (Beckman Coulter, Indianapolis, IN, USA), the plates were incubated at room temperature for 2 h, and fluorescence intensity was measured by an Envision plate reader (PerkinElmer, Shelton, CT). For cell viability readout that measures cytotoxicity, 3 ul/well of CellTiter-Glo reagent was added into the assay plates using a FRD. After 30 min incubation at room temperature, the luminescence intensity in the plates was measured using a ViewLux (PerkinElmer) plate reader.
# Potency is read from the fitted curve at half-maximal effect.
row,Compound,Potency
1,BrCC(Br)(Br)Br,inactive
2,CCN(CC)Cc1nccn1-c1ccc([N+](=O)[O-])cc1C(=O)c1ccccc1Cl,inactive
3,CC(=O)[O-].CC(=O)[O-].O.O.[Zn+2],inactive
4,Oc1cc(Cl)c(Cl)c(Cl)c1Cl,24 µM (active)
5,CC(=O)[O][Pb]([c]1ccccc1)([c]1ccccc1)[c]1ccccc1,1.55 µM (active)
6,C=CCOC(=O)c1ccccc1N,inactive
7,CCN(CC)C(=O)N[C@@H]1C=C2c3cccc4[nH]cc(c34)C[C@@H]2N(C)C1,inactive
8,CCCCCON=O,inactive
9,S=C=NCCc1ccccc1,inactive
10,O=[N+]([O-])c1cc(C(F)(F)F)c(Cl)c([N+](=O)[O-])c1Nc1ncc(C(F)(F)F)cc1Cl,4.9 µM (active)
11,[Cl-].[Cl-].[Cl-].[Yb+3],inactive
12,Nc1ccccc1-c1ccccc1,inactive
13,O=[N+]([O-])C(Br)Br,inactive
14,CCCCc1ccccc1,inactive
15,CCCCn1cc[n+](C)c1 (tested in a mixture with another compound),inactive
16,CC#C[C@]1(O)CC[C@H]2[C@@H]3C[C@H](C)C4=CC(=O)CC[C@]4(C)[C@H]3CC[C@@]21C,inactive
17,CCCCC(CC)COC(=O)c1ccccc1C(=O)OCC(CC)CCCC (stereo not given),inactive
18,CCOP(=O)(Sc1ccccc1)Sc1ccccc1,inactive
19,COP(=S)(NC(C)C)Oc1ccc(C)cc1[N+](=O)[O-] (stereo not given),inactive
20,CC(C)(C)c1ccc(OP(=O)(Oc2ccccc2)Oc2ccccc2)cc1,inactive

row,Compound,Potency
1,c1ccc2nc(N3CCNCC3)ccc2c1,inactive
2,CN1[C@@H]2CC[C@H]1CC(O)C2 (stereo not given in full),inactive
3,BrCCCBr,inactive
4,CCOP(=O)(OCC)Oc1nc(Cl)c(Cl)cc1Cl,4.34 µM (active)
5,CCCN,inactive
6,CC(=O)C(Cl)C(=O)N(C)C (stereo not given),inactive
7,CC(C)c1c(CN(C)C(C)Cc2ccccc2)n(C)n(-c2ccccc2)c1=O (stereo not given),inactive
8,Fc1ccc(C(OCCN2CCN(CCCc3ccccc3)CC2)c2ccc(F)cc2)cc1,29.8 µM (active)
9,CCN1CCC2(CC1)COc1cc3c(cc12)N(C(=O)c1ccc(-c2ccc(-c4nnc(C)o4)cc2C)cc1)CC3,35.9 µM (active)
10,COc1nc(C)nc(NC(=O)NS(=O)(=O)c2ccccc2Cl)n1,inactive
11,CC(=O)[O-].CC(=O)[O-].O.O.O.[Pb+2],inactive
12,CN1CCc2cc3c(cc2C1O)OCO3 (stereo not given),inactive
13,Brc1cccc(-c2ccccc2)c1,inactive
14,C=CCBr,inactive
15,O=S(=O)(O)F,inactive
16,Cc1ccc(C)c2ccccc12,inactive
17,COc1ccc2c3c1O[C@H]1[C@H](O)CC[C@H]4[C@@H](C2)N(C)CC[C@@]341,inactive
18,CCN(CC)C(=S)S,4.87 µM (active) and 6.92 µM (active)
19,CCC[CH2][Sn]([CH2]CCC)([CH2]CCC)[O][Sn]([CH2]CCC)([CH2]CCC)[CH2]CCC,0.603 µM (active)
20,CN,inactive
